Results filed as inconclusive are left out. Where a call stands in place of a potency, no number is given. Calls of active or inactive are those of the source. The call rests on the fitted dose curve; in most records, active means well fitted curve in the direction sought with a large enough effect; inconclusive means small, poorly fitted or top-dose-only effect, or another doubt; inactive means no such curve, though single readings can be large; an effect the other way counts as inactive or inconclusive.
Target: Cellular tumor antigen p53 (Homo sapiens) (UniProt P04637)
Assay: Primary qHTS for small molecule compounds that upregulate eGFP-tagged delta133p53alpha (in N-terminal) cells. (AID 2060322);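 further: cells pre-induced with doxycycline then dosed without doxycycline; nearly all actives have a fitted effect of over 75% in size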
Conditions: NCI-H358 eGFP-delta133p53alpha fluorescence, 24 h; activation: stronger effect = higher value
How it was run: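 NCI-H358 cells pre-induced 24 h with 10 ng/ml doxycycline for eGFP-delta133p53alpha, plated dox-free and exposed 24 h at 37C to titrated compounds. Fixed, Hoechst-stained; gated GFP peak intensity by laser scanning cytometry, normalized to DMSO (0%) and 57.5 uM 5-azacytidine (100%).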

Cellular tumor antigen p53 (Homo sapiens), sequence (P04637 whole entry, looked up): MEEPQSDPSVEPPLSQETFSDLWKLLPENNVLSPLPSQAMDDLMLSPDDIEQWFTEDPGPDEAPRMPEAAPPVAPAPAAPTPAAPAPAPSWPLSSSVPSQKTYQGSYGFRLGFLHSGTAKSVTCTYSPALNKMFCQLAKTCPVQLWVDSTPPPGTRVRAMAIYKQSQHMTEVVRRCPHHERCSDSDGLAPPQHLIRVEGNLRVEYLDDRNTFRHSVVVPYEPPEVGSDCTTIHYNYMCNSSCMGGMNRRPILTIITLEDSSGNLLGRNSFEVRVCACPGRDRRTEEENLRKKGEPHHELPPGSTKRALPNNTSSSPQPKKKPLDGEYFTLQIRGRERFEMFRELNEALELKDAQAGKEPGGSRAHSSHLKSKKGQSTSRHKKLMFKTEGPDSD

| SMILES | activation |
| --- | --- |
| NS(=O)(=O)c1ccc(N2N=C(c3ccccc3)CC2c2ccccc2)cc1 (stereo not given) | -18.6% (inactive) |
| Fc1ccc2c(CCNCc3cccc(OCC(F)(F)C(F)F)c3)c[nH]c2c1 | 3.34% (inactive) |
| CC(C)(C)c1cc(Br)cc([C@H](CC(=O)O)NC(=O)CNC(=O)c2cc(O)cc(NC3=NCC(O)CN3)c2)c1 (stereo not given in full) | -5.25% (inactive) |
| CN(C)CCn1cc(-c2ccc(F)cc2)c(-n2cccc2)n1 | -10.5% (inactive) |

Target: Aldehyde dehydrogenase, mitochondrial (Homo sapiens) (UniProt P05091)
Assay: qHTS for Inhibitors of the Aldehyde Dehydrogenase Family (ALDH2) Primary screen (AID 2061308); further: nearly all actives have a fitted effect of over 55% in size
Conditions: ALDH2 enzyme inhibition qHTS, 1536-well; series mostly up to 56 µM

| SMILES | Potency |
| --- | --- |
| CS(=O)(=O)Nc1ccc2oc3c(OC(F)F)ccc(C(=O)Nc4c(Cl)cncc4Cl)c3c2c1 | inactive |
| Nc1c(-c2ccccc2)nc(Cl)c2c(O)n[nH]c(=O)c12 | inactive |
| CCNC(=O)C1CC(F)(c2ccc(CN3CCCC3)c(F)c2)C1 (stereo not given) | inactive |
| Cc1cccc2c1NC(=O)C2(c1ccc(O)cc1)c1ccc(O)cc1 | inactive |
| COc1cc(N)c(Cl)cc1C(=O)NC[C@@H]1CCN2CCC[C@@H]12 | inactive |
| O=C(O)Cc1ccc2oc(-c3ccc(NC(=O)/C=C/c4ccc(Br)cc4)c(F)c3)nc2c1 | inactive |
| C[C@H](Nc1cc2c(-c3ccc4c(c3)OCO4)noc2cn1)c1ccccc1 | inactive |
| O=C(NCc1ccccn1)Nc1nnc(-c2ccco2)o1 | inactive |
| Cc1cc(C)nc(NS(=O)(=O)c2ccc(NC(=S)NC(=O)COc3ccc(Br)cc3Cl)cc2)n1 | inactive |
| CC(OC1OCCN(Cc2n[nH]c(=O)[nH]2)C1c1ccc(F)cc1)c1cc(C(F)(F)F)cc(C(F)(F)F)c1 (stereo not given) | inactive |
| COc1cc(Nc2nc3c(s2)CCCC3c2ccc(F)cc2)ccc1-n1cnc(C)c1 (stereo not given) | inactive |
| CSc1ccc(C(=O)N[C@@H]2CCCC[C@@H]2NC(=O)CNC(=O)c2cc(C(F)(F)F)ccc2NC(=O)NC(C)C)cc1 | inactive |
| CC(C)S(=O)(=O)NC[C@H](C)c1ccc(-c2ccc(CCNS(C)(=O)=O)cc2)cc1 | inactive |
| CN(C)C(=O)NC1(c2ccccc2)CCN(CCC[C@]2(c3ccc(Cl)c(Cl)c3)CCCN(C(=O)c3ccccc3)C2)CC1 | inactive |
| O=C(O)c1cccc(S(=O)(=O)N2CCc3ccccc3C2)c1 | inactive |
| CC(C)(F)CC(NC(c1ccc(-c2ccc(S(C)(=O)=O)cc2)cc1)C(F)(F)F)C(=O)NC1(C#N)CC1 (stereo not given) | inactive |
| Oc1ccc(-c2cnc3ccc(NCc4ccco4)nn23)cc1 | inactive |
| COc1cc2c(cc1OC)-c1[nH]nc(Nc3cccc(F)c3)c1C2 | inactive |

| SMILES | Potency |
| --- | --- |
| CC[C@H]1CN(c2nc(N)c(C(N)=O)nc2Cl)CCN1C1CCN(Cc2ccc(Cl)cc2)CC1 | inactive |
| CC(C)(F)C[C@@H](N[C@@H](c1ccc(-c2ccc(S(C)(=O)=O)cc2)cc1)C(F)(F)F)C(=O)NC1(C#N)CC1 | inactive |
| CCOc1ccc(C(Nc2ccccn2)c2ccc3ccc(C)nc3c2O)cc1C (stereo not given) | inactive |
| Cc1ccccc1C(=O)Nc1ccc(C(=O)N2CCCC(N(C)C)c3ccccc32)cc1 (stereo not given) | inactive |
| COc1cc2nc(C3CC3)nc(N3CCN(c4ccccc4OC)CC3)c2cc1OC | inactive |
| Cc1ccc(NC(=O)C(C)C)cc1C1CCN(Cc2ccc(Oc3ccc(F)c(F)c3)cc2)CC1 | inactive |
| O=C1CC2(CCCC2)[C@H](O)C(=O)N1CCCCN1CCN(c2ncccn2)CC1 | inactive |
| Cc1c(NC(=O)N2CCOCC2)ccc2c1c1ccccc1n2C(C)C | inactive |
| Cc1ccc(-c2c(-c3nn(C)c4ncnc(N5CC[C@H](N6CCCCC6)C5)c34)cnn2C)cc1 | inactive |
| CCOC(=O)c1ccc(NC2CCCCC2)c(N)c1 | inactive |
| Cc1oc2nc3c(c(NC(=O)CN4CCCC4=O)c2c1C)CCCC3 | inactive |
| CC(C)c1c(NC(=O)Nc2ccc(Cl)cc2)c(=O)n(-c2ccccc2)n1C | inactive |
| CN[C@@H]1[C@@H](O)[C@@H](O[C@@H]2[C@@H](O)[C@H](O[C@H]3O[C@H](CN)[C@@H](O)[C@H](O)[C@H]3O)[C@@H](N)C[C@H]2NC(=O)[C@@H](O)CN)OC[C@]1(C)O | inactive |
| COC(=O)CCc1ccc(OCC(O)CNC(C)C)cc1 (stereo not given) | inactive |
| CCOc1ccc(NC(=S)N2CCC(C(O)(c3ccccc3)c3ccccc3)CC2)cc1 | inactive |
| COc1cccc(-n2nc(C(=O)O)cc2-c2ccc(C3CCCCC3)c(Cl)c2)c1 | inactive |
| O=C1C(Cc2ccc(O)cc2)N2C(=O)CCN(C(=O)NCc3ccccc3)C2CN1Cc1cccc2ccccc12 (stereo not given) | inactive |
| CCC[C@@]1(CCc2ccccc2)CC(O)=C([C@H](CC)c2cccc(NS(=O)(=O)c3ccc(C(F)(F)F)cn3)c2)C(=O)O1 | inactive |
